Reference: paper PMC4336329 (PLoS ONE, 2015)
About 14,000 (4.5%) of roughly 310,000 compounds showed an effect of 50% or more. Effects have a minus sign here. This excerpt belongs to a sample that is enriched for strong results.

Target: human ether-à-go-go-related gene (hERG) potassium channel (human, UniProt Q12809)
Test: primary screen, population patch clamp on CHO cells stably expressing hERG; higher = less effect of the substance
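Note: peak tail current of the secondary pulse compared with the same well before compound.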

Chain of human ether-à-go-go-related gene (hERG) potassium channel (Q12809 whole entry, looked up): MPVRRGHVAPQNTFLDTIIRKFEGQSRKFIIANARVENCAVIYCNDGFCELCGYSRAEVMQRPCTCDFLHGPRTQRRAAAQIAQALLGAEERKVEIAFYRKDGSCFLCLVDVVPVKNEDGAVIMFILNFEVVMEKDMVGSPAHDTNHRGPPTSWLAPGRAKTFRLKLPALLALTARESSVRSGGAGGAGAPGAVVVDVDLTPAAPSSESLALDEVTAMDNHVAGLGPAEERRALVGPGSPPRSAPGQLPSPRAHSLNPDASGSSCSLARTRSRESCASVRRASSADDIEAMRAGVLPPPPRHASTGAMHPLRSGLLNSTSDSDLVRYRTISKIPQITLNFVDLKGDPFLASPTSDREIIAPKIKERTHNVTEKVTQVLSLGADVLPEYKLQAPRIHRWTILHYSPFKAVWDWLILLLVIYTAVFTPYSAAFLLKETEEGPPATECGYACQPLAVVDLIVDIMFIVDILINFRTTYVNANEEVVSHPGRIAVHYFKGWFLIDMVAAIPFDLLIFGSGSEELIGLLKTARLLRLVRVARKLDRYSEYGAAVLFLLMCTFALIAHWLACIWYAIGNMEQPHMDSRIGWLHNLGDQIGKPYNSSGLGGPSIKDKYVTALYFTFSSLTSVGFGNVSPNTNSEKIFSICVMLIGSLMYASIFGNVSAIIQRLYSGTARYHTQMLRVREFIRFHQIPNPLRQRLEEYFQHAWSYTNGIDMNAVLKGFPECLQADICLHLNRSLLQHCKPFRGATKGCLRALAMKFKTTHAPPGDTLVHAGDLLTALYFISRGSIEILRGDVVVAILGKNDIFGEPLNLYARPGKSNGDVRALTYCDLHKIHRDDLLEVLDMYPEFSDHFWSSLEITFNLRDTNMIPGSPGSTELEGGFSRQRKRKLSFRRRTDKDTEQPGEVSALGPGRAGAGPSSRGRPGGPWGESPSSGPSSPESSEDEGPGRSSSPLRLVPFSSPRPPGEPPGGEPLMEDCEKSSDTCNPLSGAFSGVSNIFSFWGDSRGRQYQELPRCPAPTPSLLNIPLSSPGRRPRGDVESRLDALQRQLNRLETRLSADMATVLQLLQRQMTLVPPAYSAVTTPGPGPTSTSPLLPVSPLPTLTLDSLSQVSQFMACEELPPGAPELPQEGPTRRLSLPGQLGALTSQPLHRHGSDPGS

| SMILES | hERG current change (%, negative = inhibition) at 10uM [%] |
| --- | --- |
| CN(C)S(=O)(=O)c1ccc2c(c1)C(CC(=O)O)NC2=O (centres unmarked) | 6.72 |
| O=C1NC(=O)C(CCc2ccncc2)(Cc2ccc(OCc3ccccc3)cc2)C(=O)N1 | 11.8 |
| Cc1cccc(Nc2nnc(SCC(=O)Nc3cccc(S(=O)(=O)N4CCCCC4)c3)s2)c1 | 3.37 |
| Cc1ccc(-c2nnc(SCC(=O)Nc3nccs3)n2N)cc1 | -10.4 |
| O=C(CSc1ncnc2scc(-c3ccccc3)c12)Nc1ccc(C(=O)O)cc1 | 8.17 |
| Cc1nc(N2CCN(Cc3nc4ccccc4[nH]3)CC2)c2oc3ccccc3c2n1 | -52.1 |
| COc1ccc(N2CCN(CCCNC(=O)CCC(=O)N3CCOc4ccc(Cl)cc43)CC2)cc1 | -70.4 |
| COc1cc(/C=N/NC(=O)CCOc2ccccc2C)cc(Br)c1O | -16.4 |
| CCOC(=O)c1nn(-c2ccc(F)cc2)c2c1CC/C2=C/c1ccccc1 | 8.7 |
| COC(=O)c1cc2c(=O)n3ccccc3nc2n(Cc2cccnc2)c1=N | -64 |
| Cc1ccc(C(=O)COC(=O)CCC(=O)NC2CCCCC2)cc1C | 14.8 |
| COc1cc(C(=O)N2CCN(C3CCCCC3)CC2)cc(OC)c1OC.O=C(O)C(=O)O | 2.07 |
| CCc1ccc2oc(-c3cc(N=Cc4cccc(OC)c4O)ccc3O)nc2c1 | 24.3 |
| COc1ccc2oc(=O)c(C(=O)N3CCN(C(=O)c4ccco4)CC3)cc2c1 | -12.9 |
| CCN(CC)S(=O)(=O)c1ccc(N2CCN(CCO)CC2)nc1 | -3.97 |
| O=C(NCC1CC1)c1cc(-c2ccccc2)nn1CC1CC(c2cccc([N+](=O)[O-])c2)=NO1 (centres unmarked) | -60.8 |
| C/C(=N\NC(=O)CN1CCCCC1)c1cccc([N+](=O)[O-])c1 | -25.9 |
| NC(=O)C1CCN(C(=S)NC2CC3C=CC2C3)CC1 (centres unmarked) | 16.2 |
| COc1ccc(-c2[nH]ncc2CN2CCN(c3ccccn3)CC2)c(OC)c1 | -31.5 |
| O=C(CSc1nnc(CN2CCOCC2)n1-c1ccccc1)Nc1ccc(Cl)cc1 | -32.5 |
| O=C(CSc1ncnc2c1oc1ccccc12)NCc1ccco1 | -12.4 |
| N#CC1(NC(=O)CN2C(=O)c3ccc([N+](=O)[O-])cc3C2=O)CCCCC1 | 4.83 |

| SMILES | hERG current change (%, negative = inhibition) at 10uM [%] |
| --- | --- |
| Cc1ccc(NC(=O)CN(C)C(=S)NC2CC2)cc1 | 16.4 |
| CCOC(=O)c1[nH]ncc1CN1CCCC(C(=O)c2ccc(OC)cc2C)C1 (centres unmarked) | -49.4 |
| COc1ccc(S(=O)(=O)N2CCN(C(c3ccccc3)c3ccccc3)CC2)cc1NC(C)=O | 21.2 |
| CCOC(=O)C1CCCN(c2cc(=O)n(-c3ccccc3Cl)c(=O)[nH]2)C1 (centres unmarked) | 9.43 |
| O=C(Nc1ccc(Cl)cc1)N1CCC(CO)(Cc2ccccc2)CC1 | -46.6 |
| CCC(=O)C1CCCN(C(=O)CCc2nnc(-c3ccc4c(c3)OCO4)o2)C1 (centres unmarked) | -8.82 |
| O=C(c1ccco1)N1CCN(CCOc2ccccc2)CC1 | 0.652 |
| COc1ccc(CCNC(=O)C2CCN(S(=O)(=O)c3cnc[nH]3)CC2)cc1OC | 13.7 |
| CCOCCNC(=O)c1ccccc1C(=O)NCCOCC | -11.1 |
| COc1ccc(C(=O)Nc2cc(-c3nn4c(C)nnc4s3)ccc2C)cc1 | -41.8 |
| COc1ccc(CCn2c(=N)c(C(=O)NC3CCCC3)cc3c(=O)n4ccccc4nc32)cc1 | -81.9 |
| Cc1ccc(S(=O)(=O)N2CCN(CC(=O)Nc3ccc([N+](=O)[O-])cc3)CC2)cc1C | -76.9 |
| COc1ccc2sc(C)nc2c1NC(C)=O | 9.21 |
| Cc1cc(S(=O)(=O)NCc2cccnc2)ccc1F | -3.24 |
| COc1ccc(NC(=O)C(C)Sc2nnc(C3CC3)n2C2CC2)cc1 (centres unmarked) | -13.3 |
| CCCCn1c(=N)n(CC(O)COc2ccccc2)c2ccccc21 (centres unmarked) | -73.1 |
| COCc1ccc(CN2CCCC(C(=O)Nc3ccc(-c4cccc(OC)c4)cc3)C2)o1 (centres unmarked) | -0.711 |
| O=C(O)c1ccn[nH]1 | -0.906 |
| Cc1cc(CN(C)C(=O)c2ccc(OC3CCN(Cc4ccccn4)CC3)cc2)on1 | -37.7 |
| O=C(CCC1CCCN(Cc2ccc3c(c2)OCCO3)C1)NCc1ccc(F)c(F)c1 (centres unmarked) | -61.5 |
| COC(=O)COc1ccc(S(=O)(=O)Nc2ccc(NC(C)=O)cc2)cc1C | 19.8 |
| CN1CCN(c2ccc(NC(=O)c3ccc4ccccc4c3)cc2)CC1 | -66.1 |
